Results filed as inconclusive are left out. A number with no mark means an inactive call. Calls of active or inactive are those of the source. Calls follow the shape of the dose curve; as a rule, active = well fitted cell-killing curve with a large enough effect; inconclusive = small, poorly fitted or top-dose-only effect, or effect the other way; inactive = no such curve, though single readings can be large or run the other way.

Experiment [1] can be described thus: Quantitative High-Throughput drug screen in 47 multiple myeloma cell lines against the NCATS MIPE library collection: XG1_PLB cell viability assay (AID 1919866). Also: nearly all actives have a fitted effect of over 35% in size. In a few lines: (§1)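 Myeloma cells (500/well) treated with MIPE 4.0 compounds for 48 h at 37 °C, 5% CO2. Viability read as ATP via CellTiter-Glo luminescence after 5 min at RT; DMSO-only wells = 100%, media-only = 0% viability.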

The nature of experiment [2]: Quantitative High-Throughput drug screen in 47 multiple myeloma cell lines against the NCATS MIPE library collection: PE2_PLB cell viability assay (AID 1919869). Also: nearly all actives have a fitted effect of over 35% in size. In short, it runs like this:
as §1

Experiment [3] in a line: Quantitative High-Throughput drug screen in 47 multiple myeloma cell lines against the NCATS MIPE library collection: PCM6_Riken cell viability assay (AID 1919870). Also: nearly all actives have a fitted effect of over 30% in size. In a few lines:
as §1

Experiment [4] can be described thus: Quantitative High-Throughput drug screen in 47 multiple myeloma cell lines against the NCATS MIPE library collection: RPMI8226_ATCC cell viability assay (AID 1919871). Also: nearly all actives have a fitted effect of over 30% in size. In a few lines:
as §1

The nature of experiment [5]: Quantitative High-Throughput drug screen in 47 multiple myeloma cell lines against the NCATS MIPE library collection: OPM2_DSMZ cell viability assay (AID 1919872). Also: nearly all actives have a fitted effect of over 30% in size. In short, it runs like this:
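Myeloma cells (500 per well) were exposed to MIPE 4.0 compounds by pin transfer and incubated 48 hours at 37C, 5% CO2. Viability was read as ATP by CellTiter-Glo luminescence, normalised to DMSO (100%) and media-only (0%) wells.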

Experiment [6] is described as follows: Quantitative High-Throughput drug screen in 47 multiple myeloma cell lines against the NCATS MIPE library collection: KMS28BM_JCRB cell viability assay (AID 1919874). Also: nearly all actives have a fitted effect of over 35% in size. In short, it runs like this:
as §1

Experiment [7] in a line: Quantitative High-Throughput drug screen in 47 multiple myeloma cell lines against the NCATS MIPE library collection: KMS11_JCRBsus cell viability assay (AID 1919873). Also: nearly all actives have a fitted effect of over 50% in size. In a few lines: as §1
The nature of experiment [8]: Quantitative High-Throughput drug screen in 47 multiple myeloma cell lines against the NCATS MIPE library collection: VP6_DJ cell viability assay (AID 1919867). Also: nearly all actives have a fitted effect of over 40% in size. In short, it runs like this: as §1
Experiment [9] is described as follows: Quantitative High-Throughput drug screen in 47 multiple myeloma cell lines against the NCATS MIPE library collection: UTMC2_PLB cell viability assay (AID 1919868). Also: nearly all actives have a fitted effect of over 55% in size. Particulars: CellTiter-Glo ATP luminescence, 48 h; viability (% of DMSO control): at 45.8 µM (top of the series). In a few lines:
as §1
(In general: Cellular ATP, detected with luciferase, serves as a proxy for viable cell number.)
Potency is read from the fitted curve at half-maximal effect.

For `Nc1nc(=O)n([C@H]2C[C@H](O)[C@@H](CO)O2)cc1F`, the Potency was 11.8 nM (active) in experiment [1] and 59 nM (active) in [3]. Moreover, the Potency result in experiment [2], in experiment [4], in experiment [5] and in experiment [6] was “inactive” each time.
Take `Cc1ccccc1C(=O)Nc1ccc(C(=O)N2CCCC(O)c3cc(Cl)ccc32)c(C)c1` (stereo not drawn): the Potency in experiment [1] was 14800 nM (active). In addition, the Potency entry in experiment [4], in experiment [5], in experiment [7] and in experiment [6] was “inactive” throughout.
Regarding `C[C@H](NC(=O)Cc1cc(F)cc(F)c1)C(=O)N[C@H](C(=O)OC(C)(C)C)c1ccccc1`, the Potency result in [1], in [2], in [3], in experiment [5] and in [6] was “inactive” each time.
Regarding `COc1cc(OC)c(NC(=O)Nc2cc(C)on2)cc1Cl`, the Potency entry in experiment [1], in [2], in experiment [3] and in [6] was “inactive” each time.
As for `COc1cc(OC)c(C=CS(=O)(=O)Cc2ccc(OC)c(NCC(=O)O)c2)c(OC)c1`, the Potency in experiment [8] is 372 nM (active); in experiment [9], 166 nM (active); in [2], 469 nM (active); in experiment [3] it was 418 nM (active); in experiment [4], 1660 nM (active); in experiment [5], 372 nM (active). Further, the Potency in experiment [7] was 93.5 nM (active).
Turning to `COc1ccc(C[C@@H](C)[C@@H](C)Cc2ccc(OC)c(OC)c2)cc1OC`, the Potency was 833 nM (active) in experiment [8]; 209 nM (active) in experiment [9]; 332 nM (active) in experiment [2]; 332 nM (active) in [3]; 1180 nM (active) in [4]; 469 nM (active) in [5]. Also, the Potency in experiment [7] was 132 nM (active).
On to `CCN1CCN(C(=O)N[C@H](C(=O)N[C@@H]2C(=O)N3C(C(=O)O)=C(CSc4nnnn4C)CS[C@@H]23)c2ccc(O)cc2)C(=O)C1=O`, for which the Potency result in experiment [1], in experiment [5], in [7] and in experiment [6] was “inactive” throughout.
As for `CC[C@H]1OC(=O)[C@H](C)[C@@H](O[C@H]2C[C@@](C)(OC)[C@@H](O)[C@H](C)O2)[C@H](C)[C@@H](O[C@@H]2O[C@@H](C)C[C@H](N(C)C)[C@@H]2O)[C@](C)(O)C[C@@H](C)C(=O)[C@H](C)[C@@H](O)[C@]1(C)O`, the Potency in [1] is 4180 nM (active). Besides, the Potency entry in [3], in experiment [4], in experiment [5], in experiment [7] and in experiment [6] was “inactive” throughout.
In the case of `CCC[C@H]1C[C@H](C(=O)N[C@@H]([C@@H]2O[C@@H](SC)[C@@H](O)[C@@H](O)[C@@H]2O)[C@H](C)Cl)N(C)C1`, the Potency result in experiment [1], in experiment [2], in experiment [3], in [4], in experiment [5] and in experiment [6] was “inactive” in each case.
Consider `NS(=O)(=O)OC[C@@H]1C[C@@H](n2ccc3c(N[C@H]4CCc5ccccc54)ncnc32)C[C@H]1O`, for which the Potency was 332 nM (active) in [1], 6620 nM (active) in experiment [3] and 296 nM (active) in [7]. Further, the Potency entry in [5] was “inactive”.
As to `C[C@H](NC(=O)[C@@H](O)c1cc(F)cc(F)c1)C(=O)N[C@@H]1C(=O)N(C)c2ccccc2-c2ccccc21`, the Potency in experiment [1] was 16600 nM (active). The Potency result in [3], in experiment [4] and in experiment [5] was “inactive” each time.
Regarding `CC(C=CC=C(C)C=CC1=C(C)CCCC1(C)C)=CC=CC=C(C)C=CC=C(C)C=CC1=C(C)CCCC1(C)C`, the Potency in [1] is 16600 nM (active); in [3], 23500 nM (active). In experiment [5], the Potency result was “inactive”.
For `CC(=O)O[C@H]1C[C@@H]2CC[C@H]3[C@H]4C[C@H]([N+]5(C)CCCCC5)[C@@H](OC(C)=O)[C@@]4(C)CC[C@@H]3[C@@]2(C)C[C@H]1[N+]1(C)CCCCC1`, the Potency result in [1], in [3], in [4], in experiment [5] and in [7] was “inactive” throughout.
For `COc1ccc(Nc2nccc(NCCO)n2)cc1`, in [8], the Potency is 1660 nM (active). Moreover, in experiment [9], the Potency result is “inactive”.
`O=c1ccn([C@@H]2O[C@H](CO)[C@H](O)[C@@H]2F)c(=O)[nH]1`: the Potency in experiment [1] is 5900 nM (active). In addition, the Potency entry in [4], in [7] and in [6] was “inactive” in each case.
For `Cc1cnc(NC(=O)Nc2cc(Br)c(C)cc2OC[C@@H]2CNCCO2)cn1`, the Potency was 4690 nM (active) in experiment [8]; 1480 nM (active) in experiment [9]; 1870 nM (active) in experiment [2]; 10500 nM (active) in [3]; 14800 nM (active) in experiment [6].
With `CCCCOc1ccc(C(=O)Nc2ccc(F)cc2F)cc1`, in [8], the Potency was 7430 nM (active). Besides, the Potency result in experiment [2], in experiment [3], in [4], in experiment [5], in experiment [7] and in [6] was “inactive” throughout.
Consider `CC1=C(C(=O)Nc2cc3cn[nH]c3cc2F)C(c2ccc(Cl)cc2F)N=C(c2ccnc(Cl)c2)N1` (stereo not drawn), for which the Potency in [8] is 18700 nM (active); in [9], 3720 nM (active); in experiment [3], 6620 nM (active); in [7] it was 14800 nM (active); in experiment [6], 23500 nM (active).
With `O=C1CSC(=O)N1C(CCc1ccncc1)COc1ccc(-c2cccc([N+](=O)[O-])c2)cc1` (stereo not drawn), the Potency is 4180 nM (active) in experiment [8], 16600 nM (active) in [2], 7430 nM (active) in experiment [4] and 11800 nM (active) in experiment [7].
As for `CC(C)(C)[C@H](NC(=O)c1ccc(N)c(Cl)c1)C(=O)N1CCC[C@@H]1C(=O)N[C@H](C#N)CC(=O)O`, the Potency in [8] was 834 nM (active). The viability (% of DMSO control) in experiment [9] is 157% [at 3.51 µM]. The viability (% of control) in [2] was 118% [at 3.51 µM]; in experiment [3], 122% [at 3.51 µM]; in experiment [7], 102% [at 3.51 µM].
`CC1(C)O[C@@H]2C[C@H]3[C@@H]4CCC5=CC(=O)C=C[C@]5(C)[C@@H]4[C@@H](O)C[C@]3(C)[C@]2(C(=O)CO)O1`: the results for the Potency in [8], in experiment [4] and in experiment [7] were 18700 nM (active), 33.2 nM (active) and 33.2 nM (active), respectively. In addition, the Potency entry in experiment [2] and in [6] was “inactive” in each case.
